Experimental data taken from the supplement of paper PMC3334620.
The full ranking holds about 33,000 sequences; the median of “E-score (-0.5 to 0.5)” is about -0.016, and the highest 2% start at about 0.3. The list comes from a sample in which the highest values are over-represented; it also holds similar and randomly drawn sequences.

These sequences were tested against T1, Yer184c (UniProt P39961) (assay: PBM E-score (8-mer binding enrichment) (E-score (-0.5 to 0.5)); higher = stronger / more preferred TF binding). Conditions: protein concentration: 100 nM; construct: GST-full length.
T1 sequence: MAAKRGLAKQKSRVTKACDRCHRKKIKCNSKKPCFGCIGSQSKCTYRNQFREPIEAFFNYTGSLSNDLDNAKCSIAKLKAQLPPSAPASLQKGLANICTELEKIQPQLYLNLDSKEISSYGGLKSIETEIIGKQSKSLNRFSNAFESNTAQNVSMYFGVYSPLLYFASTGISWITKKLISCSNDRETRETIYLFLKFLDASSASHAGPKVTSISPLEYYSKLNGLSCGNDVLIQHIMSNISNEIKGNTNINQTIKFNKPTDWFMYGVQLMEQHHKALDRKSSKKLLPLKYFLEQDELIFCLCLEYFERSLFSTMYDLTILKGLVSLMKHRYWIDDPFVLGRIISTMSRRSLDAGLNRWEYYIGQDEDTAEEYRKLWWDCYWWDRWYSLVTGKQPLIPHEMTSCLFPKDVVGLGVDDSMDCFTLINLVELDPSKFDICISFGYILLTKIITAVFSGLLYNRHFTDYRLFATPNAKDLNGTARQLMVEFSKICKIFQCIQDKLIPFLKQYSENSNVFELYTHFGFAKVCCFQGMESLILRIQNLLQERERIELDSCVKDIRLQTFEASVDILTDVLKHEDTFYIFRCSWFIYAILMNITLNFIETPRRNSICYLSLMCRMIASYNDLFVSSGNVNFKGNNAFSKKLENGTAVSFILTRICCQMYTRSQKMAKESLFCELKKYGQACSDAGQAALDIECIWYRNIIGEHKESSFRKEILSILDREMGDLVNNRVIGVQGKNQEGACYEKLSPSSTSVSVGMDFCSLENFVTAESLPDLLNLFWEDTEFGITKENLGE
Description: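 Universal 'all 10-mer' protein binding microarrays (Agilent AMADID 015681) probed with GST-tagged S. cerevisiae TFs (full-length or DBD) made by in vitro transcription/translation (PURExpress), about 100-200 nM. Bound TF was detected with fluorescent anti-GST. Each ungapped 8-mer (which stands for itself and its reverse complement) is scored by the PBM enrichment score (E-score), a modified Wilcoxon-Mann-Whitney statistic from -0.5 to +0.5, computed with the Universal PBM Analysis Suite. Scale: above 0.35 generally sequence-specific binding.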

Sequence | PBM E-score
GCCGAATA | 0.361
ATGTTCCG | 0.347
GCGCCGAC | 0.206
CGGACCGA | 0.402
CCGCGGTC | 0.205
CAGCCGCC | 0.0636
AACGGAAT | 0.365
ATTTCTCA | 0.099
TCGGTAGA | 0.307
ACGGAATC | 0.301
AAGATTAT | 0.106
CCGGCTGC | 0.331
AGTTCCAC | -0.00257
CCGAAGAA | 0.345
CACTTCTA | -0.133
CCCGGCAA | 0.335
ATTATCCA | 0.0655
CACCAGGC | -0.103
ATGAAGGC | -0.0969
ACCGGACC | 0.29
ATCTCCAG | -0.0032
ATCAACTA | 0.178
ACTTCACC | 0.18
ACGGCCGT | 0.176
GCCGGGAC | 0.263

Sequence | PBM E-score
AACCTATT | -0.139
ATAAAACC | -0.0255
CCCGAAAA | 0.263
GACCTAAA | 0.0912
ATGCGGAA | 0.271
TCGAAAAA | 0.169
GACATTGC | -0.175
GCGGAACA | 0.237
GAAGTAGC | -0.00548
AGTTTCCG | 0.392
GCTCCAAA | -0.0747
CAAATAGC | 0.0894
AGTCGGCC | 0.135
CCGTGAGG | -0.119
CAACCGCG | 0.306
ATTAAAAG | 0.172
AGACCGAT | 0.0681
TCCGAGCA | 0.329
AACGCCGG | 0.317
CAGCCTCG | -0.0314
CCAGATCA | 0.135
GTTCGGCA | 0.368
GGGAAACA | 0.22
AGTTCCGG | 0.374
AAAACTGC | 0.0178

Sequence | PBM E-score
TGTTGTAA | 0.148
CAGCTTCG | -0.0525
TCCGAGGA | 0.196
ATCTCACA | -0.0208
GCTAGCGA | -0.147
AAGCCGTC | 0.187
TAATATAA | 0.339
CGAGGATC | 0.0927
AGACCTAT | 0.0227
ACGCCGGC | 0.423
GACCGAAC | 0.33
CTTTCGGC | 0.201
GAACCGGA | 0.349
CAAGGAAA | -0.0602
AATCCGTA | 0.0372
AAAGCTTT | 0.237
ACAGCGAA | 0.117
ATCCGGTC | 0.214
CATCCGAC | 0.247
ACGGGTTC | 0.0138
CCGGACAG | 0.324
GTCGGATA | 0.122
ATCCGTTC | 0.29
GCCGCGAA | -0.0654
GGCATACC | -0.214

Sequence | PBM E-score
CTCCCACA | -0.184
ATCCGATC | 0.235
CAACAGCG | -0.182
AGATTCCC | -0.0681
ATCCCGGG | 0.36
ATACGCGG | -0.0243
CACCCGGC | 0.15
ATTGCCAG | -0.0205
AGATCATC | 0.0775
GGATAAAA | 0.248
CTTGCCGA | 0.22
CCTAAAAA | 0.105
CCGACTTA | 0.304
CCTTGGAA | 0.00859
GTACGGAA | 0.28
CTCGGCTA | 0.352
TTCGGAAA | 0.402
AGGTAGGA | -0.06
CCGATTCG | 0.358
CGAATGCA | 0.0594
CCGCGGGC | 0.25
GCGGCTGA | -0.0974
ATGGCCGG | 0.215
AGAGAGAT | 0.0462
CCGGCTTC | 0.307

Sequence | PBM E-score
CAAAGATC | 0.154
GCTCGGAA | 0.334
GCTTCCGA | 0.306
ACAACGGA | 0.314
ACCACGAT | -0.0131
CATGCCGA | 0.336
GTCCGGGA | 0.342
GACTGCCC | -0.309
AGGCTAAA | -0.0661
GATGAGCA | 0.0238
CTAGCAGC | -0.0845
ACCTCACT | -0.0518
TAAATCCA | 0.00272
CAGTCTTA | -0.0806
AGTCTAGG | -0.144
CAGGTCGG | -0.119
CAAGGGTA | -0.254
GGTCTTGA | -0.0168
ACCGGCAC | 0.363
CGGGATAG | 0.102
TGTCCGAA | 0.334
ACCTACAC | -0.309
ATTGTTTG | 0.137
CTCTTAGA | 0.0666
CCCCAAAG | -0.253

Sequence | PBM E-score
ATGGAATA | 0.127
GCGGCGGA | 0.193
GAAGTGGA | 0.0603
GCGGCCGC | 0.261
CCTTCTTC | -0.19
TCTCAAGA | -0.0209
ACAACCGA | 0.261
CGGCCGGA | 0.402
AAGTTTGG | 0.113
CACTTCTG | -0.207
AGGGACTG | -0.316
GCCGTTAA | 0.169
CGGCCGCC | 0.209
AGGCGGCA | -0.0565
GGGAGTAA | 0.109
CACAGAAC | -0.13
CAGCCCTA | -0.0337
CTACCGAA | 0.105
ACCCGCGA | -0.0511
ACGCCGCC | -0.0562
AACTCCGC | -0.0142
AAGCCGGC | 0.374
GCGCTTTA | 0.0325
CCTCGCCC | -0.125
ACGGAATA | 0.321

Sequence | PBM E-score
CCTCCGAA | 0.0955
ACCATTGC | -0.0741
AGTGCCGG | 0.337
GCTTTTCC | 0.109
AAGCCAAA | 0.0744
GGGAACAC | 0.221
AGGACCTG | -0.174
AGCATTTA | 0.0356
CGCGGCCC | 0.0857
GCAGGGCA | -0.0295
AGGAGCGA | -0.0501
AAGTCTAA | -0.093
GAGCACCC | -0.141
CCGAAAGG | 0.166
CACCGGAC | 0.268
CGCCGGGC | 0.286
CGTAAGCA | -0.252
ACAACGGG | 0.00646
GATCTCGA | 0.115
TCTCGGAA | 0.334
ACGGCTTA | 0.193
AGTTTCCC | -0.0163
CCCGCTCA | -0.141
CACGGACC | 0.192
GCCGTAAA | 0.339

Sequence | PBM E-score
CCGGATCC | 0.372
GAGAGGGC | -0.293
GATATATC | 0.266
ATATAACA | 0.309
CGCCATGA | -0.155
ATTTAGTC | 0.133
GCCGTTAC | 0.119
AGTGCCGC | 0.123
GGTCCGTA | 0.178
CCGGAACG | 0.329
ACTGCAAA | 0.0905
GCGGAACC | 0.268
ACTTCGGC | 0.269
GACGGCCA | -0.117
AATCCGAT | 0.275
GATGGACA | 0.183
ATGCCGTG | 0.115
TATGCCGA | 0.28
GCGGCGCC | 0.299
ATATTCCC | 0.176
GCCGTAGC | 0.045
ATATACAA | 0.219
CCCATTCC | -0.258
GCCGAAAC | 0.34
CATCCGTA | 0.206

Sequence | PBM E-score
CGGCCGGC | 0.42
ACCTTCAT | -0.00129
ATCAGTAA | 0.166
ACACTCTC | 0.0613
CTACGCAA | -0.00413
ACCGAACT | 0.306
TCAACACA | 0.179
CGAAACTA | 0.0737
GTTCGGGA | 0.226
ATATATAA | 0.339
AGTATAAA | 0.365
CGATTTCC | 0.214
CTTTCCGA | 0.3
AGGATAAC | -0.197
GAAGCGTA | -0.0311
AGCGCCGC | 0.0842
GTGATAAA | 0.179
ACTTTCTA | -0.0235
TGGCATAA | 0.139
GCGGAAAC | 0.0908
TACCGGTA | 0.23
GCACCGGA | 0.33
ATTCCCAC | -0.171
ACCGCGGT | 0.195
